Results: a collection of fitness landscapes (doi:10.1016/j.celrep.2020.107928)
In all, about 81,000 sequences were measured (“one-hybrid fitness for binding NBS DNA”: median about -0.1, highest 2% from about 0.36 on). The sample holds the highest values, similar sequences and a random draw of the others, so the mix is not that of the screen.

B1: Caulobacter ParB omega fusion; a variant is named by its letters at X, in order, B8GW30 (parent)
chain: MESVVVGEPGMSEGRRGLGRGLSALLGEVDAAPAQAPGEQLGGSREAPIEILQRNPDQPRRTFREEDLEDLSNSIREKGVLQPILVRPSPDTAGEYQIVAGERAWRAAQRAGLKTVPIMVRELDDLAVLEIGIIENVQRADLNVLEEALSYKVLMEKFERTQENIAQTIGKSXSHVANXMRLLXLPDEVQSYLVSGELTAXHARAIAAAADPVALAKQIIEGGLSVRETEALARKAPNLSAGKSKGGRPPRVKDTDTQALESDLSSVLGLDVSIDHRGSTGTLTITYATLEQLDDLCNRLTRGI

Variants of: B1
Assay: one-hybrid fitness for binding NBS DNA (the Noc-binding site; scaled: cognate 1, non-cognate 0); higher = stronger binding
Conditions: with NBS DNA site
How it was run: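 The reporter was HIS3, with the binding site 19 bp from the promoter, in E. coli USO used for bacterial one-hybrid selection of Caulobacter ParB libraries with four specificity codons randomised. Growth was on M9 lacking histidine, with 0.1 mM IPTG and 5 mM 3-AT, for 48 hours at 37°C. Illumina sequencing covered plasmids before and after selection; three replicate libraries were pooled and variants with under 10 reads dropped. A fitness score is the log change in variant-to-wild-type read ratio, rescaled to the cognate and non-cognate references.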

Variant	one-hybrid fitness for binding NBS DNA
CHSP	≤ 0.2
DPDC	≤ 0.2
RVHD	≤ 0.2
RVHH	≤ 0.2
RVHY	≤ 0.2
RVHR	0.484
RVFT	0.271
RVAT	0.383
RVAS	0.358
RVHP	≤ 0.2
RVHS	0.461
RVHM	≤ 0.2
RVHT	0.487
RVHN	≤ 0.2
GNNW	≤ 0.2
HSLW	≤ 0.2
SLMG	≤ 0.2
ACAR	≤ 0.2
KRNK	≤ 0.2
SCKG	≤ 0.2
SRHE	≤ 0.2
IGMS	≤ 0.2
LVKR	≤ 0.2
RVQT	0.438
RVQP	≤ 0.2

Variant	one-hybrid fitness for binding NBS DNA
RVRT	0.631
RVPT	≤ 0.2
RVQD	≤ 0.2
RVYT	0.357
QQQI	≤ 0.2
DRRL	≤ 0.2
MTMS	≤ 0.2
RRCD	≤ 0.2
RRCH	0.382
RRCN	0.248
RRCS	0.642
RRCG	0.296
RRCP	≤ 0.2
SSEH	≤ 0.2
RKQS	0.543
RTQH	≤ 0.2
RTQD	≤ 0.2
RSQN	≤ 0.2
RHQS	0.455
RTQS	0.459
RSQD	≤ 0.2
RHQN	≤ 0.2
RKQN	≤ 0.2
RKQD	≤ 0.2
RSQS	0.433

Variant	one-hybrid fitness for binding NBS DNA
RHQH	≤ 0.2
YQLE	≤ 0.2
WLLP	≤ 0.2
PIRG	≤ 0.2
RLRW	≤ 0.2
TAYQ	≤ 0.2
ARIK	≤ 0.2
ACVN	≤ 0.2
VRHN	≤ 0.2
IRAF	≤ 0.2
KMGK	≤ 0.2
VQSE	≤ 0.2
DNKI	≤ 0.2
DLTY	≤ 0.2
WNVE	≤ 0.2
RLQS	0.382
RLQP	≤ 0.2
RMQN	≤ 0.2
RAQD	≤ 0.2
RMQS	0.409
RCQS	0.474
RDQS	≤ 0.2
RAQS	0.416
RPQS	≤ 0.2
RLQH	≤ 0.2

Variant	one-hybrid fitness for binding NBS DNA
RAQN	≤ 0.2
RMQH	≤ 0.2
PCVC	≤ 0.2
NLCG	≤ 0.2
TPCN	≤ 0.2
RCCC	≤ 0.2
VASN	≤ 0.2
HSTM	≤ 0.2
SDNA	≤ 0.2
FLCR	≤ 0.2
WDPR	≤ 0.2
GLGG	≤ 0.2
RPGR	≤ 0.2
RCGR	0.523
RSGH	≤ 0.2
RFGR	0.23
RSGP	≤ 0.2
RSGR	0.459
HRAM	≤ 0.2
FIVS	≤ 0.2
DFTV	≤ 0.2
TRDT	≤ 0.2
